Screening data as filed in PubChem.
Only some compounds are listed: those with a hit (about 10% of all), similar ones and a draw of the others.
HPGD block = qHTS Assay for Inhibitors of HPGD (15-Hydroxyprostaglandin Dehydrogenase). 15-hydroxyprostaglandin dehydrogenase [NAD(+)] (Homo sapiens), P15428. purified HPGD, NADH fluorescence kinetic, PGE2 substrate. Potency, µM, inactives show at the highest dose activity change, negative = inhibition, hits mostly inhibitors. actives 4.3% (n = 150,000); note: potency is the fitted concentration of half-maximal effect
Target sequence (P15428 whole entry, looked up): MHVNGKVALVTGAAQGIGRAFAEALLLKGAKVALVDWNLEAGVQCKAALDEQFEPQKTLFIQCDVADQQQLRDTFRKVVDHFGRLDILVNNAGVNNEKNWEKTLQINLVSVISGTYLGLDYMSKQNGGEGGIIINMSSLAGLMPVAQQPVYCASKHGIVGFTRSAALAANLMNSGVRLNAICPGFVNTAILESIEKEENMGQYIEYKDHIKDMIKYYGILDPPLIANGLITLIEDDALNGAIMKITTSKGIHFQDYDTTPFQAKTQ
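20 nM HPGD preincubated 15 min at room temperature with compound in 50 mM Tris-HCl pH 8, 0.01% Tween 20. Started with 1 mM NAD+ and 30 uM prostaglandin E2; NADH fluorescence (360/450 nm) read 5 times over 30-s intervals, last minus first.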
KinaseGlo FLuc = Counterscreen for Luciferase (Kinase-Glo TM) Inhibition; Luciferin 4-monooxygenase (Photuris pensylvanica), Q27757; Kinase-Glo luciferase, ATP luminescence, 8 min; Potency, µM (doses to about 38.3 µM), for inactives: at the highest dose activity change, negative = inhibition, most hits filed as inhibitors; actives 0.28% (n = 200,000); AID 1379, 2008; active = well fitted inhibition curve with a large enough effect; inconclusive = small, poorly fitted or top-dose-only effect; note: potency is the fitted concentration of half-maximal effect; nearly all actives have a fitted effect of over 60% in size
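Light output from Kinase-Glo luciferase with luciferin and 10 uM ATP in 50 mM imidazole pH 7.2, KCl, MgCl2, Tween 20, BSA; compound pin-delivered, 8-min ambient incubation, then luminescence read.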
PNC inhibitor = High Content Assay for Compounds that inhibit the Assembly of the Perinucleolar Compartment. PC3M PTB-GFP, PNC prevalence imaging, 16 h; hits give low values. activity change (PNC), negative = inhibition, % at 10 µM. actives 3.1% (n = 140,000). AID 2417, 2010;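 active = readout at or below -70, meaning at least 70% loss of cells showing the perinucleolar compartment, a nuclear body marking cancer cells; inconclusive = readout between -30 and a set limit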;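 note: plate controls were DMSO wells for no effect and camptothecin positive control wells for full effect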
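PC3M cells stably expressing PTB-GFP, 750–1000 cells/well, treated 16 h at 37 °C with compound (23 nl of library stock), in duplicate. After paraformaldehyde fixation and Hoechst stain, imaged at 20x; PNC prevalence scored by image analysis.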
ALDH1A1 inh = qHTS Assay for Inhibitors of Aldehyde Dehydrogenase 1 (ALDH1A1); Aldehyde dehydrogenase 1A1 (Homo sapiens), P00352; Purified ALDH1A1, NADH fluorescence, propionaldehyde substrate; Potency, µM (highest dose often 75.3 µM), for the others: at the top dose activity, negative = inhibition, hits mostly inhibitors; actives 7.3% (n = 220,000); AID 1030, 2008;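 note: potency is the fitted concentration of half-maximal effect; plate controls were no enzyme wells and a reference inhibitor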
Lamin A splicing = qHTS Assay for Modulators of Lamin A Splicing; HeLa LMNA splicing GFP/RFP minigene ratio, 48 h; Potency, µM (series often up to 46.1 µM), for inactives: at the top dose ratio change, negative = inhibition, most hits filed as inhibitors; actives 0.01% (n = 200,000); active = well fitted inhibition curve with a large enough effect in the signal ratio, with a control signal flat, not every such curve was filed as active; inconclusive = small, poorly fitted or top-dose-only effect, or effect the other way, or a change in a side signal; the % refers to the signal ratio; note: potency is the fitted concentration of half-maximal effect
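S3 HeLa cells stably expressing lamin A-EGFP splicing minigene plus DsRed2, 600 cells/well, 48 h compound exposure at 37C. Laser-scanning cytometry; analysed as GFP (500-530 nm)/RFP (575-640 nm) total intensity ratio; 0.5% DMSO vehicle.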
Starred values were filed as active, the others as inactive; ? = inconclusive; . = not tested or not shown; [ ] = another dose, or the depositor's remark. Unless noted, calls come from the whole dose curve; as a rule, active = well fitted inhibition curve with a large enough effect (not every such curve was filed as active); inconclusive = small, poorly fitted or top-dose-only effect, or another doubt; inactive = no such curve, though single readings can be large or run the other way. Unless noted, % is set by controls: 0 for no effect and ±100 for the full control effect.

SMILES	HPGD block	KinaseGlo FLuc	PNC inhibitor	ALDH1A1 inh	Lamin A splicing
CCCN(CC(=O)Nc1ccc(C(N)=O)cc1)CC(=O)Nc1cc(Cl)ccc1Cl	.	1%	.	11%	30%[46 µM]
Cc1cn([C@@H]2C[C@H](N=[N+]=N)[C@H](CO)O2)c(=O)[nH]c1=O	-6%	4%[17.1 µM]	.	-8%[20.9 µM]	-13%
COc1ccccc1NC(=O)Cn1c(SCC(=O)N(C)c2ccccc2)nc2ccccc21	.	.	.	.	0%[46 µM]
Cc1cc(=O)[nH]c2c(N=Nc3ccc(O)cc3)c(N)nn12	.	-3%	.	18µM*	.
Cc1ccc(-c2nn(-c3ccccc3)cc2C2SCC(=O)N2Cc2ccccc2)o1 (centres undefined)	?	0%	-27	28µM*	-4%
CCCCCCC1=Cc2cc(OC)c(OC)cc2C(C(C(C)=O)C(=O)OC)O1 (centres undefined)	.	.	.	10%[13.5 µM]	.
CCCc1ccc(Oc2cn[nH]c2-c2ccc(O)c(C)c2O)cc1	18µM*	-2%	0	5%	?
O=C(CSc1ccc2c(c1)OCCO2)NC(=O)NC1CCCC1	-12%	4%	-117*	-17%	?
Cc1ccc(C(=O)c2coc3cc([N+](=O)[O-])c(O)c([N+](=O)[O-])c23)cc1	14µM*	-2%	43	?	?
CSC1=NC2(CCN(C(=O)NC3CCCCC3)CC2)N=C1c1ccc(C)c(C)c1	.	.	.	.	6%[46 µM]
CCCCC(CC)COCCCN (centres undefined)	-3%	.	.	11%	.
CCOC(=O)c1cccc(Nc2cc(C)nc(C)n2)c1	.	.	.	.	2%[46 µM]
CCOc1ccc2ccccc2c1/C=N/n1cncn1	32µM*	-1%	-6	?	15%
CCCCC#CC1C=CC(Oc2ccc(OC)cc2)C(CO)O1 (centres undefined)	.	.	.	2%[13.5 µM]	.
CCOC(=O)C1=C(c2ccccc2)NC(=O)NC1c1ccc(O)c(OCC)c1 (centres undefined)	.	-1%	.	-11%	-10%[46 µM]
C=C(C)CSc1nc2nc(C)c(Br)cc2[nH]1	14µM*	-4%	28	-7%	0%
COc1ccccc1NS(=O)(=O)c1cc(NC(=O)c2ccncc2)ccc1N1CCOCC1	-24%	-2%	29	?	-8%
CN1C(=O)SC(Nc2ccccc2C(=O)O)C1=O (centres undefined)	?	4%	-1	?	-2%
Cc1ccccc1NC(=S)NC(NC(=O)c1ccco1)C(Cl)(Cl)Cl (centres undefined)	-16%	-3%	-120*	9.5µM*	?
COC(=O)C(C)Sc1nnc2cc(C)c3cc(C)cc(C)c3n12 (centres undefined)	.	.	.	.	5%[46 µM]
c1cc2c(cc1-c1csc(NNC3=NCCCCC3)n1)OCCO2	.	-1%	.	20µM*	8%[46 µM]
O=C(NN1CCOCC1)c1cc(S(=O)(=O)Nc2cccc(C(F)(F)F)c2)ccc1Cl	.	.	-98*	5%	-8%
CCC(CC)C(=O)Nc1cccc(/C(C)=N/NC(=O)c2ccccc2Cl)c1	-22%	1%	16	13µM*	6%
COc1ccc(C2CC(=O)N3CN(c4ccc(C)c(Cl)c4)CSC3=C2C#N)cc1OC (centres undefined)	?	-1%	14	7.9µM*	-16%
NC(=O)c1sc2nc3c(c(-c4ccco4)c2c1N)CCC3	-23%	1%	?	-12%	3%
Cc1cc(O)c(C(c2ccccc2)N2CCN(c3ccc(F)cc3)CC2)c(=O)n1Cc1ccco1 (centres undefined)	.	.	.	.	-12%[46 µM]
c1ccc(-c2ccn3nnnc3n2)cc1	-18%	3%	-100*	0%	-3%
O=C(CSc1ccc(Cl)cc1)Nc1nnc(-c2cccc([N+](=O)[O-])c2)s1	-23%	0%	?	2.5µM*	-9%
COc1cccc(CN(CC2CCCO2)C(=O)c2cc3ccccc3oc2=O)c1 (centres undefined)	.	-8%	.	16µM*	-7%[46 µM]
C1COC1	-6%	.	.	9%	.
